OTUD3 block = inhibitors of human OTUD3 deubiquitinase. Q5T2D3. purified OTUD3, Ub-rhodamine fluorescence, 2 h. inhibition, % at 25 µM. 0.7% of 47,000 active. AID 1645858
USP17 block = blocks human USP17 ubiquitin-rhodamine cleavage; 6.5% of 47,000 active; purified USP17, Ub-rhodamine cleavage fluorescence, 3 h; AID 1645855; A8MUK1; inhibition, % at 50 µM
Target sequence (A8MUK1 whole entry, looked up): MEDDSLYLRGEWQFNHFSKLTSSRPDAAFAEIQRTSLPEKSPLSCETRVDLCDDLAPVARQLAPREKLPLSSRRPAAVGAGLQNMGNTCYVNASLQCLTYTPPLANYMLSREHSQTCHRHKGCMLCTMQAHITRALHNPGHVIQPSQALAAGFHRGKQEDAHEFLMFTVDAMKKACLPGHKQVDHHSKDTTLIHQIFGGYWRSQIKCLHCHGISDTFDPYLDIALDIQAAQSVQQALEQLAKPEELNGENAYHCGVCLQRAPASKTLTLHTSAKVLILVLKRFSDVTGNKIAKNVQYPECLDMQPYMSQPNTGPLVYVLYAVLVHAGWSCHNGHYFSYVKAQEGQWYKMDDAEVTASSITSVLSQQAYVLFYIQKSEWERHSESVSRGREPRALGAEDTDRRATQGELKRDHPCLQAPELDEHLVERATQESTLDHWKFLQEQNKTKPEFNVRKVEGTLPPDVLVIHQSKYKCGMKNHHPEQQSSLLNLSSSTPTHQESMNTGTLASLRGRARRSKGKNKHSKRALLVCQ
USP30 block = blocks human USP30 ubiquitin-rhodamine cleavage. inhibition, % at 25 µM. purified USP30, Ub-rhodamine cleavage fluorescence. Q70CQ3. AID 1645860. 5.3% of 47,000 active
USP28 inh = blocks human USP28 ubiquitin-rhodamine cleavage; purified USP28, Ub-rhodamine cleavage fluorescence, 30 min; inhibition, % at 25 µM; 3% of 47,000 active
* hit, by the source's call; . = not tested or not shown. Hits are enriched below; roughly 11% of the tested compounds scored in any of these assays. Rule as the data show it: active = inhibition above about 30%; inactive = the rest.

SMILES	OTUD3 block	USP17 block	USP30 block	USP28 inh
Cc1cccc(CN2C(=O)c3ccccc3Sc3ccc(C(=O)N4CCC5(CC4)OCCO5)cc32)c1	3	7	0	9
CCc1c(C)sc(NC(=O)c2ccc(F)cc2Cl)c1C(=O)N1CCOCC1	2	-1	8	0
Cc1ccc(C)c(NC(=O)Cn2c3ncccc3c(=O)n2-c2ccccc2)c1	13	.	45*	5
Cc1sc(NC(=O)CN2CCc3ccccc3C2)nc1-c1ccc2c(c1)CCN2C(=O)C(C)C	-48	-5	-241	-36
Cc1cccc(C)c1NC(=O)Cn1c(=O)n(CCCCC(=O)NCc2ccc3c(c2)OCO3)c(=O)c2ccccc21	18	33*	67*	32*
CC(=O)Nc1cccc(N2CC(C(=O)NCCc3ccc(Cl)cc3)CC2=O)c1 (centres undefined)	-3	-3	-15	-6
CSCCC(NC(=O)c1cccs1)c1nnc2ccccn12 (centres undefined)	-3	-1	-1	0
O=C(CN1C(=O)C2CCCC2=Nc2ccccc21)Nc1cc(F)ccc1F (centres undefined)	10	60*	6	9
COc1ccc(S(=O)(=O)N2CCCCC2)cc1N(C)S(=O)(=O)c1ccc(C)cc1	0	-6	8	-5
Cn1c(=O)[nH]c(=O)c2c1nc(N1CCN(C(c3ccccc3)c3ccccc3)CC1)n2CCSc1ncccn1	3	1	30*	12
CCn1c(=O)c(C(=O)N2CCN(c3ccc(C)cc3)CC2)nc2cccnc21	3	-6	-4	-2
Cc1ccc2c(c1)c(=O)c(C(=O)c1ccccc1)cn2CC(=O)Nc1ccc2c(c1)OCCO2	-6	62*	-5	-5
COc1ccc(N2CCCn3c2nc2c3c(=O)n(Cc3cccc4ccccc34)c(=O)n2C)cc1	8	11	4	2
Cc1ccc(NC(=O)c2cccc(-n3cnnn3)c2)c(Cl)c1	0	23	.	.
O=C(NCc1ccc2c(c1)OCO2)c1nc(-c2ccccc2)n(-c2ccccc2)n1	17	18	55*	6
CC1(C)Cc2c(c(N3CCCC3)nc3sc4c(NCc5ccco5)ncnc4c23)CO1	-12	1	-68	-26
CC1=C(c2ccccc2)S(=O)(=O)N(CC(=O)Nc2cccc(Cl)c2)C1=O	26	30*	35*	26
CC(C)Cn1cnc2c1c(=O)n(CC(=O)NCCc1ccc(F)cc1)c(=O)n2Cc1ccccc1	17	24	43*	12
O=C(Nc1ccc2c(c1)OCO2)c1cncc(NS(=O)(=O)c2ccc3c(c2)OCCO3)c1	-50	-41	-282	-47
Cc1nnc(Sc2cc(C(=O)NCc3ccco3)c3ccccc3n2)s1	0	12	-64	-15
O=C1CC(c2ccc(F)cc2)Cc2nc(N3CCc4ccccc4C3)ncc21 (centres undefined)	2	11	15	2
O=C(Nc1ccc2c(c1)OCO2)c1[nH]nc2c1CCc1ccccc1-2	22	66*	4	43*
CC(C)NC(=O)c1ccc2nnc(C3CN(c4ncccn4)CCN3C)n2c1 (centres undefined)	-11	-38	-79	-19
COc1ccc(-n2cc(C(=O)NCc3ccc4c(c3)OCO4)c3ccccc3c2=O)cc1	0	0	54*	26
Cc1ccc2nc(-c3cccc(-c4nc5ccc(C)cc5[nH]4)n3)[nH]c2c1	-11	54*	-27	-10
SMILES	OTUD3 block	USP17 block	USP30 block	USP28 inh
Cc1cccc(N2CCN(C(=O)CCn3c(=O)[nH]c4ccccc4c3=O)CC2)c1C	20	46*	36*	10
O=C(OCc1ccc(F)cc1)c1ccc2ccccc2n1	-8	1	3	78*
Cc1ccc(C(=O)CSc2nnc(CC(=O)Nc3ccccc3F)n2C)cc1	-2	-10	0	2
O=C(CN(C(=O)CCC(=O)Nc1ccccn1)c1cccc(F)c1)NCc1ccc(F)cc1	11	14	33*	8
CCC(=O)N1CCN(c2ccnc3cc(Cl)ccc23)CC1	0	-6	0	-10
CC1(C)CC(=O)c2cnc(NC(=O)c3ccco3)nc2C1	2	6	9	-1
CCn1c(SCc2nc(N)c3ccccc3n2)nc2ccccc21	16	54*	39*	42*
O=C(Nc1ccc2c(c1)OCCO2)c1c(-c2ccccc2)nnc2ccccc12	-7	31*	-12	-5
Cc1nc(SCc2ccc(C(=O)O)cc2)nc2c1CCCC2	15	17	17	14
COc1cccc(C(=O)Oc2c(Sc3ccccc3)c(C)nn2C(C)(C)C)c1OC	10	13	11	15
Cc1ccc(C)c(N(C(C)C(=O)NCc2ccncc2)S(C)(=O)=O)c1 (centres undefined)	8	35*	35*	17
COc1ccccc1CNC(=O)Nc1cccc2ccccc12	10	53*	30*	4
O=C(NCc1ccc(Br)cc1)c1cc(-c2cccnc2)n[nH]1	10	37*	24	15
O=C1COc2ccc(NC(=O)N3CCN(C(c4ccccc4)c4ccccc4)CC3)cc2N1	-3	3	-14	3
CCn1c(=O)c2sccc2n2c(CCC(=O)NC3CCCCCC3)nnc12	18	13	29	11
COc1ccc2c(c1)c(=O)c(S(=O)(=O)c1ccccc1)cn2Cc1cccc(C)c1	5	14	32*	23
CCC(=O)N1c2ccccc2NC2=C(C(=O)CC(c3ccccc3OCc3ccccc3)C2)C1c1ccccc1 (centres undefined)	15	36*	61*	9
O=C(Cc1ccc(F)cc1)N1CCC(Cc2nc(-c3cnccn3)no2)CC1	0	0	-4	-16
O=C(CSc1nnc(-c2cnccn2)n1Cc1ccco1)Nc1cccc(F)c1	-8	-13	-44	-2
COc1cccc(Cn2nc3n(CC(C)C)c(=O)c4ccc(C(=O)NC(C)C)cc4n3c2=O)c1	13	18	30*	4
O=C(CSc1ccc2nnc(CCNS(=O)(=O)c3ccccc3)n2n1)Nc1ccc(Br)cc1	0	32*	24	6
O=C(Nc1ccc2c(c1)OCCO2)Nc1nnc(CC(=O)N2CCOCC2)s1	-11	-7	2	7
CC(C)NS(=O)(=O)c1ccc(CCC(=O)Nc2ccc3c(c2)OCCO3)cc1	-5	2	0	82*
Cc1cccc(NC(=O)Cn2cnc(-c3noc(-c4ccccc4)n3)c2)c1C	37*	18	44*	39*
NC(=O)c1ccc(C(=O)N(Cc2ccc(F)cc2)C2CC2)cc1	-10	-10	0	0
SMILES	OTUD3 block	USP17 block	USP30 block	USP28 inh
COc1ccc2c(CCNC(=O)CSc3nnnn3-c3cc(C)ccc3C)c[nH]c2c1	-5	17	-7	5
O=C(CCc1nc(CSc2nc3ccccc3o2)no1)Nc1ccccc1F	13	17	16	48*
O=C(Nc1cccc(-c2ccc(N3CCOCC3)nn2)c1)c1ccc2ccccc2c1	-6	-3	-14	4
Cc1ccn2c(CN3C[C@H]4NC(=O)c5ccccc5C(=O)[C@@]4(C)C3)c(C)nc2c1	13	17	6	12
O=C(CN1C(=O)c2cccc3cccc1c23)NCCSCc1ccc(Cl)c(Cl)c1	8	-3	0	-2
Cc1nc(N2CCC(C)CC2)ncc1-c1cc(=O)[nH]c(Nc2nc3ccccc3o2)n1	12	34*	41*	14
Cc1nn(-c2nc3ccccc3[nH]2)c2c1C(c1cccs1)CC(=O)N2 (centres undefined)	10	52*	-18	31*
CCOC(=O)N1CCN(C(=O)[C@H](C)NC(=O)c2cc3ccccc3[nH]2)CC1	1	5	6	-15

Screens deposited in PubChem by Buhrlage Lab, Dana-Farber Cancer Institute and Novartis Institutes for BioMedical Research (Cambridge, Mass).
